PubChem BioAssay (EPA / NIEHS)
Inconclusive results are not listed. Activity calls are given as the source filed them. Rule for the calls: active = hit-call score of the fitted dose curve at least 0.9, where 1 is the maximum; inconclusive = response in the unintended direction; inactive = score below 0.9.

target: human RAR-related Orphan Receptor beta (RORb), RORB (gene 6096) (UniProt Q92753); assay: ATG_RORb_TRANS: Attagene TRANS-FACTORIAL HepG2 Assay for human RAR-related Orphan Receptor beta (RORb) (AID 2283010)
Sequence (Q92753 whole entry, looked up): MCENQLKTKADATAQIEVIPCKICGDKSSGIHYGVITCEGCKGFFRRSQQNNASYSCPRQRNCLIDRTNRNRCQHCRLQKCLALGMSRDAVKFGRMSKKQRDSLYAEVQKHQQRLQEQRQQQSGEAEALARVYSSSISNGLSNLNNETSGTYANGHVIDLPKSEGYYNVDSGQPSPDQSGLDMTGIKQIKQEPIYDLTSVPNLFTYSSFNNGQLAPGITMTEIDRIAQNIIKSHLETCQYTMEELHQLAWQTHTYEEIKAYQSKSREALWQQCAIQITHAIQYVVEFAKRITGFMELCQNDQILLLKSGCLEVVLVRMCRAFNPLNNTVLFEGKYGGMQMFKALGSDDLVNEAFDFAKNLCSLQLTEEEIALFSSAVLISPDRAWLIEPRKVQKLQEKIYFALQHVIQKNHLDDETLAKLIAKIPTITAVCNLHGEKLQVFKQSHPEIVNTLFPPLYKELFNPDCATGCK
Protocol: ATG_TRANS is a cell-based, multiplexed-readout assay that uses HepG2, a human liver cell line, with measurements taken at 24 hours after chemical dosing in a 24-well plate.ATG_RORb_TRANS is one of 30 assay component(s) measured or calculated from the ATG_TRANS assay. It is designed to make measurements of mRNA induction, a form of inducible reporter, as detected with fluorescence intensity signals by Reverse transcription polymerase chain reaction (RT-PCR) and Capillary electrophoresis technology.Data from the assay component ATG_RORb_TRANS was analyzed into 1 assay endpoint. This assay endpoint, ATG_RORb_TRANS, was analyzed in the positive analysis fitting direction relative to DMSO as the negative control and baseline of activity. Using a type of inducible reporter, measures of mRNA for gain-of-signal activity can be used to understand the reporter gene at the transcription factor-level as they relate to the gene RORB. Furthermore, this assay endpoint can be referred to as a primary readout, because this assay has produced multiple assay endpoints where this one serves a reporter gene function. To generalize the intended target to other relatable targets, this assay endpoint is annotated to the nuclear receptor intended target family, where the subfamily is orphan.
Human liver HepG2 cells are transiently transfected with multiple reporter transcription units (MRTUs) in 6-well plates using FuGene 6 reagent (Roche; 3 ml FuGene/1 mg DNA). The MRTU constructs are regulated by a cis-regulating element (promoter). […] A major difference between the CIS and TRANS system is that in CIS activities of endogenous TFs are measured, whereas the TRANS assay evaluates changes in activities of exogenous, chimeric NR-Gal4 proteins. […] At the end of 24 hour incubation, total RNA was isolated using TriZol reagent (Invitrogen). The isolated RNA is then reverse-transcribed using oligo(dT) primer and Mo-MLV reverse transcriptase (Invitrogen) with DNAse I (Ambion) treatment for 30 min. The one-tenth of the produced cDNA was amplified by PCR using Taq DNA polymerase (Invitrogen) and two reporter sequence-specific primers. The PCR products were fluorescently labeled by primer extension with 6-arboxyfluorescein (6-FAM) 5'-labeled reporter sequence-specific primer (2 min at 95 C, 20 s at 68 C and 10 min at 72 C) and these products were digested with 5U of HpaI (New England Biolabs) for 2h at 37 C. The fragments were purified using Qiaquick PCR columns (Qiagen), analyzed on an ABI 3130xL genetic analyzer (Applied Biosystems) with peak positions identified by using a set of X-rhodamine (ROX)-labeled MapMarker1000 molecular weight standards (BioVentures). The raw capillary electrophoresis data was processed using Attagraph software (Attagene).

| Compound | outcome |
| --- | --- |
| CC(=Cc1ccccc1)[N+](=O)[O-] | inactive |
| CCOC(=O)OC1=C(c2cc(C)ccc2C)C(=O)NC12CCC(OC)CC2 (stereo not given) | inactive |
| O=c1nc(O)n(Cl)c(=O)n1Cl | inactive |
| Brc1ccc(Oc2c(Br)cc(Br)cc2Br)c(Br)c1 | inactive |
| BrCC(Br)c1ccccc1 (stereo not given) | inactive |
| C#CCOC(=O)/C=C(C)/C=C/CC(C)CCCC(C)C (stereo not given) | inactive |
| N#CS | inactive |
| OC(Cc1ccccc1Cl)(Cn1[nH]cnc1=S)C1(Cl)CC1 (stereo not given) | inactive |
| Nc1ccc(-c2ccccc2)cc1 | inactive |
| CN(C)c1ccc(N=O)cc1 | inactive |
| N#Cc1ccccc1Cl | inactive |
| CCOC(=O)CC(=O)CCl | inactive |
| O=[N+]([O-])c1c2ccccc2cc2ccccc12 | inactive |
| Nc1ccc(Br)cc1 | inactive |
| Nc1ccc(N)cc1 | inactive |
| CNC(=O)O/N=C/C(C)(C)S(C)(=O)=O | inactive |
| ClCc1ccccc1Cl | inactive |
| c1ccc(-c2cccc(-c3ccccc3)c2)cc1 | inactive |
| C[C@@H]1O[C@@H](O[C@H]2C[C@@H](O)[C@]3(CO)[C@H]4[C@H](O)C[C@]5(C)[C@@H](C6=CC(=O)OC6)CC[C@]5(O)[C@@H]4CC[C@]3(O)C2)[C@H](O)[C@H](O)[C@H]1O | inactive |

| Compound | outcome |
| --- | --- |
| CC(C)O.CC(C)O.OCCN(CCO)CCO.OCCN(CCO)CCO.[Ti] | inactive |
| CCC(C)(C#N)N=NC(C)(C#N)CC (stereo not given) | inactive |
| C[CH2][Hg][S]c1ccccc1C(=O)O | inactive |
| Brc1c(Br)c(Br)c(Oc2c(Br)c(Br)c(Br)c(Br)c2Br)c(Br)c1Br | inactive |
| O=C(CCl)NCO | inactive |
| CCOP(=S)(OCC)Oc1ccc(Cl)cc1Cl | inactive |
| O=S1(=O)OC(c2cc(Br)c(O)c(Br)c2)(c2cc(Br)c(O)c(Br)c2)c2ccccc21 | inactive |
| N#Cc1ccncc1 | inactive |
| CCC[N+](CCC)(CCC)CCC | inactive |
| CN(CCCC(O)c1cccnc1)N=O (stereo not given) | inactive |
| OCCCCO | inactive |
| Cc1cc(-c2cc(C)c(N)c(C)c2)cc(C)c1N | inactive |
| Cc1cccc(N=Nc2ccc(N(C)C)cc2)c1 | inactive |
| Cl[C@H]1OCCO[C@@H]1Cl | inactive |
| CC(C)[N+](=O)[O-] | inactive |
| O=C(Cl)OCCOCCOC(=O)Cl | inactive |
| COc1ccc(N)cc1 | inactive |
| COC(=O)Nc1cccc(OC(=O)Nc2cccc(C)c2)c1 | inactive |
| O=[N+]([O-])c1cc([As](=O)(O)O)ccc1O | inactive |
